Bioassay records: PubChem BioAssay, several laboratories
Smad3 inh – inhibitors of human Smad3 transcription factor binding. inhibition, % at 25 µM. TR-FRET Smad3/Dy647-FoxH1 peptide binding, europium anti-His. P84022. hit rate 0.29% among 88,000;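 active = compounds that reduce the energy-transfer binding signal between the protein and its labelled peptide by more than half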;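 note: 0% = Smad3 plus labelled peptide maximal FRET and 100% = peptide-only background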
S1P2 blocker – antagonists of human S1P2 receptor; O95136; cell-based S1P2 antagonist assay, inhibition at 5 uM; inhibition, % at 5 µM; hit rate 0.21% among 97,000; in the data active = inhibition above about 45%;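 note: CRE beta-lactamase reporter cells expressing human S1P2 stimulated with S1P; 0% = agonist at EC80 alone and 100% = agonist plus reference antagonist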
Target sequence (O95136 whole entry, looked up): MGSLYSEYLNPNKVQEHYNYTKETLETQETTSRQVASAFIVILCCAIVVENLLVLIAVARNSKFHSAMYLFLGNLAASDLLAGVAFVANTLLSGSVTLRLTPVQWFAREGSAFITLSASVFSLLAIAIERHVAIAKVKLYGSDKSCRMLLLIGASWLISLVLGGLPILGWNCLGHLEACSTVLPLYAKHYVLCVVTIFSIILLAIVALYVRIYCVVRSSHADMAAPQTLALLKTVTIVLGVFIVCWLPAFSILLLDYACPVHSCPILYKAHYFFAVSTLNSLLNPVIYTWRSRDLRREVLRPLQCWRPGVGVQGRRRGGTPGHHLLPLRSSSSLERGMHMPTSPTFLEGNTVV
GALR2 antag – blocks the human galanin receptor 2; O43603; GALR2-expressing cells, antagonist mode; inhibition, % at 4 µM; hit rate 0.39% among 140,000; AID 828; in the data active = inhibition above about 27%;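 note: cells stimulated with galanin 1-16 at roughly its EC80; 0% = agonist challenge control and 100% = basal control without agonist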
GALR2 agonist – GALR2 (human) receptor agonism. O43603. GALR2-expressing cells, agonist activation read-out. activation, % (no concentration beside the values). hit rate 0.48% among 140,000. AID 803; in the data active = activation above about 5%, passing the limit was not always enough;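 note: 0% = vehicle buffer wells and 100% = reference agonist at full effect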
MT1-MMP txn act – activates MT1-MMP transcription | HT1080 MT1-MMP promoter luciferase reporter, luminescence, overnight; stronger effect = higher value | activation factor at 10 µM | hit rate 0.16% among 86,000;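 active = activation factor of at least 2 for MT1-MMP transcription at 10 µM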
S1P2 agonist – S1P2 (human) receptor agonism | S1P2-expressing cell line, agonist reporter read-out | activation, % at 4.5 µM | hit rate 0.46% among 97,000 | O95136; in the data active = activation above about 16%;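 note: 0% = vehicle low control and 100% = maximal reference agonist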
Starred values were filed as active, the others as inactive; . = not tested or not shown; [ ] = dose if it differs, or a comment. Hits are enriched below; roughly 1.4% of the tested compounds scored in any of these assays.

SMILES	Smad3 inh	S1P2 blocker	GALR2 antag	GALR2 agonist	MT1-MMP txn act	S1P2 agonist
COc1cc(CN2CCCCC2)cc2cc(C(=O)O)c(=O)oc12	14	.	.	.	.	.
CCn1c(C)cc(/C=C2\NC(=O)N(Cc3ccc(Cl)cc3)C2=O)c1C	.	17	-19	1	.	-3
Cc1cccc(-n2c(SCc3cc(=O)n4c(C)cccc4n3)nc3[nH]ncc3c2=O)c1	9	-30	3	-2	1.1	17*
O=C(O)c1ccc(C(=O)O)c(C(=O)Nc2ccc3c(c2)Cc2ccccc2-3)c1	3	.	.	.	.	.
CCN(CC)c1ccc(/C=C(\C#N)C(=O)c2ccc(Br)cc2)cc1	.	.	-6	0	.	.
O=C(O)C/C(=C/c1ccco1)C(=O)O	6	.	.	.	.	.
CC1(C)[C@@H]2CC[C@@](C)(C2)[C@@H]1OC(=O)c1ccccc1C(=O)O	1	.	.	.	.	.
O=C(Nc1ccccc1N1CCCC1)c1cc2ccccc2o1	-1	-9	7	-1	2*	-1
c1ccc2c[n+](Cc3ccnc4ccccc34)ccc2c1	101*	.	.	.	.	.
O=c1c(-c2nc3ccccc3s2)cccn1Cc1ccc(Cl)cc1	.	-87	-4	68*	.	96*
COc1ccc(CNC(=O)c2cc3c(=O)n4ccccc4nc3n(Cc3ccco3)c2=N)cc1	7	2	8	-1	1.1	0
Cc1ccc(/C=N/c2sc3c(c2C#N)CCC3)s1	-7	9	-2	-3	2.3*	-9
Cc1nc([N+](=O)[O-])c(N2CCN(C)CC2)n1Cc1ccccc1	6	12	4	-3	1.1	-7
CCN1CCCC1CNC(=O)CSc1cc(=O)n(C)c2cc(Cl)ccc12 (centres undefined)	53*[fluorescence artefact?]	9	10	-3	1.4	-7
c1ccc(-c2nc3c(ccc4ccccc43)[nH]2)nc1	14	-4	12	-2	2.3*	-8
O=S1(=O)C=C(Sc2nc3ccccc3s2)c2ccccc21	5	.	74*	0	1.2	.
O=C(CSc1nc2ccccc2s1)c1sc2sc3ccccc3[n+]2c1O	96*	.	.	.	.	.
O=C(Nc1ccccc1Br)c1ccccc1-c1ccccc1	.	.	2	0	.	.
Cc1ccc(C2=C(Cl)C(=O)C(c3ccc(C)cc3)=C(Cl)C2=O)cc1	52*	.	.	.	.	.
COc1ccc(C(=O)C(CN2CCOCC2)c2ccccc2)cc1F (centres undefined)	3	7	33*	-1	0.7	-5
Cc1cccc(NC(=O)Cc2noc3ccccc23)c1	5	-13	-7	-2	2.1*	15
CCN(CC)S(=O)(=O)c1cc([N+](=O)[O-])ccc1N=Nc1c(O)[nH]c2ccccc12	.	.	6	-1	.	.
c1ccc(-c2nc(N3CCNCC3)nc3ccccc23)cc1	9	-18	13	8	1.1	20*
Cc1nc2ccccc2cc1OCc1ccc(Cl)cc1	.	70*	20	0	.	-3
CC(C)CNC(=O)O	0	.	.	.	.	.
SMILES	Smad3 inh	S1P2 blocker	GALR2 antag	GALR2 agonist	MT1-MMP txn act	S1P2 agonist
Oc1ccccc1-c1cc(-c2ccco2)[nH]n1	13	17	6	-1	2.1*	-1
COc1ccccc1NC(=O)c1cc2ccc(O)cc2o/c1=N\O	8	-2	0	1	1.3	-2
C=CCn1c2ccccc2c2nnc(SCN3C(=O)c4ccccc4C3=O)nc21	.	-21	-21	0	.	20*
Cc1ccc(/C=N/c2sc3c(c2C#N)CCCCC3)o1	-4	10	5	-3	1.8	-4
COc1ccc(OC)c2sc(NC(=O)c3ccc(Cl)s3)nc12	.	5	-16	-1	1.1	-11
C=CCN(CC=C)c1cnn(-c2nc3ccccc3[nH]2)c(=O)c1Cl	.	-11	11	-3	.	-1
O=C(COC(=O)c1ccccc1C(=O)c1ccccc1)NCCc1ccccc1	.	.	-2	7.0*	.	.
O=C(O)/C=C/C(=O)Nc1ccccn1	1	.	.	.	.	.
O[C@@H](C1=C/C(=C\c2ccncc2)c2ccccc21)c1ccncc1	76*	.	.	.	.	.
